# Laboratory results: PubChem BioAssay (NCATS)
# Records with an inconclusive call do not appear. A number with no mark means an inactive call. Calls of active or inactive are those of the source. Calls come from the whole dose curve.
# Test: Cell Viability - SK-N-SH (AID 435);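 note: compound exposure lasted 40 h at 37 °C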
# Settings: SK-N-SH neuroblastoma cell viability qHTS
# Source text: NIH Chemical Genomics Center [NCGC]
# NIH Molecular Libraries Screening Centers Network [MLSCN]
# National Institutes of Environmental Health Sciences [NIEHS]
# National Toxicology Program [NTP]
# We have developed a 1536-well cell-based assay for quantitative high throughput screening (qHTS) against a number of cell lines to determine in vitro cytotoxicity of small molecules. This particular assay uses the SK-N-SH cell line which is derived from human neuroblastoma.
# NCGC Assay Protocol Summary:
# The CellTiter-Glo luminescent cell viability assay (Promega) is a homogeneous method to measure the number of viable cells in culture. The end point readout of this assay is based on quantitation of intracellular ATP, an indicator of metabolic activity, using the luciferase reaction. Luciferase catalyzes the oxidation of beetle Luciferin to oxyluciferin and light in the presence of ATP. The luminescent signal is proportional to amount of ATP present.
# Using the CellTiter-Glo luminescent cell viability assay, the amount of cellular ATP was measured in the SK-N-SH cell line with complete culture medium following compound treatment for 40 hours. The assay was performed in opaque white Kalypsys 1536-well plates. In the screen, tamoxifen and doxorubicin were used as positive controls. Library compounds were measured for their ability to cause acute toxicity in the cell line, as reflected by a decrease in intracellular ATP levels, in a concentration-dependent manner. Data were normalized to the controls for basal activity (DMSO only) and 100% inhibition (100 uM tamoxifen). AC50 values were determined from concentration-response data modeled with the standard Hill equation.
# qHTS protocol fo CellTiter Glo SK-N-SH cellular assay
# [Step] [Parameter] [Value] [Description]
# 1. Reagent; 5 uL; 1500 SK-N-SH cells/well
# 2. Time; 5 hr; 37 °C incubation
# 4. Controls; 23 nL; Tamoxifen 0.34 uM to 100 uM & Doxorubicin 0.02 nM to 100 uM
# 5. Time; 40 hr; 37 °C incubation
# 6. Reagent; 5 uL; CellTiter Glo reagent
# 7. Time; 20 min; Room Temperature
# 8. Detection; Luminescence; Viewlux plate reader
# Keywords: cell viability, cytotoxicity, SK-N-SH cell line, luminescence, NTPHTS, NTPHTS_NCGC, NIEHS, EPA, DSSTox, MLSMR, MLSCN, NIH Roadmap, qHTS, NCGC
# Potency is the fitted concentration of half-maximal effect.
row,SMILES,Potency
1,Cl/C=C\Cl,> 92 µM
2,Clc1ccccc1,> 92 µM
3,CNC(=O)O/N=C/C(C)(C)S(C)=O (stereo not given),> 92 µM
4,O=[N+]([O-])c1ccc2c3c(cccc13)CC2,> 92 µM
5,C=CC(=O)OCCN(C)C,> 92 µM
6,ClCCOCCCl,> 92 µM
7,N#CC(Br)Br,> 92 µM
8,CCCCNC(=O)n1c(NC(=O)OC)nc2ccccc21,> 92 µM
9,ClP(Cl)(Cl)(Cl)Cl,> 92 µM
10,Nc1ccc([N+](=O)[O-])cc1[N+](=O)[O-],> 92 µM
11,O=[N+]([O-])c1ccc(Cl)c(Cl)c1Cl,> 92 µM
12,CN(C)C(=O)Cl,> 92 µM
13,Clc1cccc(Cl)c1Cl,> 92 µM
14,Nc1ccc(Cl)c(Cl)c1,> 92 µM
15,C=C(Cl)CSC(=S)N(CC)CC,> 92 µM
16,OCCOCCO,> 92 µM
17,N#C/C=C/C#N,24.4 µM (active)
18,CC(C)CON=O,> 92 µM
19,C=CC#N,> 92 µM
20,OCCCCO,> 92 µM

row,SMILES,Potency
1,CC(C)[N+](=O)[O-],> 92 µM
2,CCN(N=O)C(N)=O,> 92 µM
3,Cl/C=C/Cl,> 92 µM
4,O=[N+]([O-])c1c(Cl)c(Cl)c(Cl)c(Cl)c1Cl,> 92 µM
5,Nc1ccc(Cc2ccc(N)c(Cl)c2)cc1Cl,> 92 µM
6,O=C(O)c1cccc(Cl)c1,> 92 µM
7,N#CC(O)c1ccccc1 (stereo not given),> 92 µM
8,CCCCC(=O)Cl,> 92 µM
9,c1ccc(NNc2ccccc2)cc1,> 92 µM
10,C=COC(C)=O,> 92 µM
11,CCBr,> 92 µM
12,Clc1cc(Cl)c(Cl)c(Cl)c1,> 92 µM
13,O=[N+]([O-])c1ccccc1O,> 92 µM
14,CC(Cl)CCl (stereo not given),> 92 µM
15,BrCC(Br)(Br)Br,> 92 µM
16,C=CCBr,> 92 µM
17,C=C(C)CCl,> 92 µM
18,CCCCOC(C)=O,> 92 µM
19,COc1ccc(C=O)cc1,> 92 µM
20,O=[N+]([O-])c1ccccc1-c1ccccc1,> 92 µM
